Screening results (PubChem)
IL-1B inflam inh: inhibitors of inflammasome signaling (IL-1 beta secretion); THP-1 LPS/ATP IL-1B secretion, AlphaLISA, 16 h; hits give low values; activity change, % at 57.5 µM; actives 4.7% (n = 360,000); AID 743279; in the data active = activity change below about -50%; inconclusive = mostly about -30% to -49%
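Secreted IL-1B measured by AlphaLISA bead assay after 16 h compound exposure of THP-1 cells; compounds (final up to 57.5 uM) added 1 h before LPS (250 ng/mL) and ATP (1.25 mM) stimulation; lower signal means less secretion.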
VP16 counter: inhibits Gal4-VP16 luciferase reporter, ROR gamma counter-screen. Potency, µM (doses to about 53.6 µM), actives largely listed as inhibitors. actives 3.5% (n = 310,000). Drosophila S2 Gal4-VP16 UAS-luciferase, luminescence, 20 h. AID 2546;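 note: Gal4-VP16 expression switched on by copper sulfate through the metallothionein promoter; nearly all actives have a fitted effect of over 50% in size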
MCF10A rereplic: inducers of DNA re-replication in MCF 10A breast cells | MCF 10A DNA re-replication, Hoechst nuclear intensity, 48 h | actives 2.9% (n = 350,000) | Potency, µM (series often up to 46.1 µM), actives largely listed as activators | AID 624296; note: nearly all actives have a fitted effect of over 50% in size
SW480 rereplic: DNA re-replication induction in SW480 cells; SW480 DNA re-replication, Hoechst DNA content imaging, 48 h; Potency, µM (doses to about 46.1 µM), actives largely listed as activators; actives 1.8% (n = 340,000); AID 624297; note: nearly all actives have a fitted effect of over 55% in size
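DNA re-replication was detected as more nuclei of elevated Hoechst intensity after 48 hr exposure to compound (23 nL pinned per well of 250 cells).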
RORgamma inh: ROR gamma (mouse) transcription inhibition; Drosophila S2 Gal4-RORgamma UAS-luciferase reporter, 20 h; Potency, µM (top dose mostly 53.6 µM), actives largely listed as inhibitors; actives 5.4% (n = 310,000); note: nearly all actives have a fitted effect of over 60% in size
Target sequence (P51450 whole entry, looked up, the tested form may be a part): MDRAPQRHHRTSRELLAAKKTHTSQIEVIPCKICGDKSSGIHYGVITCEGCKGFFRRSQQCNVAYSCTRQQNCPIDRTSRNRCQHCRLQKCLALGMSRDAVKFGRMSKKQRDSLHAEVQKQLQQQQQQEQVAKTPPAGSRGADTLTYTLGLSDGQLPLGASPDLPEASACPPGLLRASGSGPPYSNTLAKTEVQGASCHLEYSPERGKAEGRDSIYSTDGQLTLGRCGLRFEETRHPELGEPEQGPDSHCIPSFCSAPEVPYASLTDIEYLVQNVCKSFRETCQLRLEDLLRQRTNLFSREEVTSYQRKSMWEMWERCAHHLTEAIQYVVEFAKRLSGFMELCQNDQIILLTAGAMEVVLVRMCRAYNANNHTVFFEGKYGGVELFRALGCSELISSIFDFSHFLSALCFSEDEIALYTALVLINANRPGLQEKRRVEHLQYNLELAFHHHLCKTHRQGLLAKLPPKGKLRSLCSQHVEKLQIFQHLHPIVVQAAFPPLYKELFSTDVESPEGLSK
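Luminescence from a UAS-regulated Photinus luciferase reporter in stably transfected Drosophila Schneider cells is measured; decreased signal marks ROR gamma inhibition. Fusion expression is induced by 700 uM copper sulfate for 20 hr.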
Numbers stand for hits; . = inactive; ? = inconclusive; / = not tested or not shown; [ ] = remark or other dose. The list is not random: actives were taken first. Their share in the collection is about 11%. Unless noted, calls come from the whole dose curve; as a rule, active = well fitted curve in the direction sought with a large enough effect; inconclusive = small, poorly fitted or top-dose-only effect, or another doubt; inactive = no such curve, though single readings can be large; an effect the other way counts as inactive or inconclusive.

SMILES	IL-1B inflam inh	VP16 counter	MCF10A rereplic	SW480 rereplic	RORgamma inh
COC(=O)C(C(=O)OC)C(CC(=O)c1ccc(C)cc1)c1cc(OC)c(OC)c(OC)c1 (configuration not stated)	.	.	?	.	.
c1ccc(NCCc2ccccn2)cc1	.	/	.	.	/
Cc1ccc(N2C(=O)[C@@H]3[C@H](C2=O)[C@H]2C=C(C(=O)c4ccccc4)C=CN2[C@@H]3C(=O)c2ccc(Cl)cc2)cc1	.	.	?	.	.
Cn1c(=O)c(C(=O)NNC(=O)c2ccccc2Br)c(O)c2ccccc21	.	?	.	?	20µM
O=c1cc2oc3cc(O)c(O)cc3c(-c3ccccc3O)c-2cc1O	.	.	.	.	.
CC(C)Nc1nc(-c2ccccn2)nc(-c2ccccc2)c1C#N	.	?	.	?	2.51µM
COc1cc(OC)c(-c2oc3ccccc3c(=O)c2O)c(OC)c1	.	/	?	16µM	/
CC1=NCCN1S(=O)(=O)c1c(C(C)C)cc(C(C)C)cc1C(C)C	-58.5	?	?	.	.
O=C(NCCS(=O)(=O)N1CCN(C(=O)c2ccco2)CC1)c1ccccc1	.	/	/	/	/
CC(C)NC(=O)NC(=O)COC(=O)c1c2c(nc3ccccc13)CCC2	?	.	23µM	.	.
O=C(Nc1nc(-c2ccccn2)cs1)C1COc2ccccc2O1 (configuration not stated)	.	0.2µM	.	.	0.89µM
Cc1cc(C)cc(NS(=O)(=O)c2ccc3[nH]cc(C(=O)NCc4ccco4)c(=O)c3c2)c1	-56	.	.	.	.
CCOC(=O)CNC(=O)O[C@@H]1C(=O)c2cc(Br)ccc2O[C@H]1c1ccc2c(c1)OCO2	/	.	/	/	.
CCOC(=O)c1ccn(CSc2c(F)c(F)cc(F)c2F)n1	.	/	.	.	/
Cc1ccc(NC(=O)CCCn2c(=S)[nH]c3ccsc3c2=O)cc1C	.	?	?	.	12.6µM
CCCC(=O)Nc1nc2ccc(OCC)cc2s1	.	.	.	.	?
c1ccc(-c2nc(NCc3ccco3)c3ccccc3n2)nc1	.	2.82µM	?	5.8µM	1.26µM
O=C(NNC(=S)NC(=O)c1ccco1)c1ccc(F)cc1	.	.	.	.	.
CCCCC(=O)N(c1ccc(OCC)cc1)C1C=CS(=O)(=O)C1 (configuration not stated)	.	.	13µM	.	.
COC(=O)c1c(NC(=S)NN2CCOCC2)sc2c1CCCC2	.	4µM	.	.	1.3µM
CCc1ccc2oc(C(=O)N3CCN(c4ccccc4OC)CC3)cc(=O)c2c1	.	.	12µM	?	.
CCN(CC)c1ccc(/C=N/NC(=O)C(O)(c2ccccc2)c2ccccc2)o1	/	3.98µM	7.31µM	?	5.62µM
COc1cc(CNC(C)c2ccccc2)cc(Br)c1OCc1ccccc1 (configuration not stated)	-87.7	?	?	23.1µM	?
CCCCn1c(SCC(=O)Nc2nnc(CC)s2)nc2ccccc2c1=O	.	/	.	.	.[0.365 µM]
CC(C(=O)Nc1ccccn1)N1C(=O)c2ccccc2S1(=O)=O (configuration not stated)	.	/	.	.	/
SMILES	IL-1B inflam inh	VP16 counter	MCF10A rereplic	SW480 rereplic	RORgamma inh
O=C(O)CC/C(=N\NC(=O)c1ccncc1)c1ccccc1	.	.	?	.	.[1.91 µM]
COc1ccc(S(=O)(=O)NCc2ccccn2)cc1NC(=O)c1ccc(Cl)cc1	.	/	8.2µM	?	/
Cc1cc(C(=O)CSc2nnc(-c3ccc(Cl)cc3)n2C)c(C)n1CC1CCCO1 (configuration not stated)	.	.	.	.	.
COc1ccc(-c2cccc([C@H]3[C@@H]4C=CC[C@@H](C)[C@@H]4C(=O)N3Cc3ccccc3)c2)cc1	.	.	?	?	.
COc1ccc(-c2c3c(=O)n(C)c(=O)n(C)c3cn2-c2ccc(O)cc2)cc1	-55.0	?	.	.	.
COc1ccc(CNc2nc(-c3cccc(C#N)c3)nc3ccccc23)c(OC)c1	/	.	/	/	?
CCOc1ccc(N(CC(=O)Nc2c(C)n(C)n(-c3ccccc3)c2=O)S(=O)(=O)c2ccc(F)cc2)cc1	.	.	.	?	.
COc1ccc2c(=O)c(Oc3ccc(C(=O)O)cc3)c(C(F)(F)F)oc2c1	.	13µM	.	.	?
CCC(=O)Nc1ccc(N2CCCCC2)cc1	.	.	.	.	?
O=C(c1ccc(Cl)cc1Cl)N1CCC(C(=O)N2CCOCC2)CC1	.	.	.	.	.
O=C(CCN1CCN(c2ccccc2)CC1)NNC(=O)Cc1ccc(Br)cc1	-54.8	/	.	.	/
CC1CCN(CCCNC(=O)c2ccc3c(=O)n(Cc4ccc(Cl)cc4)c(=S)[nH]c3c2)CC1	/	20µM	?	?	12.6µM
Cc1cc(C)nc(-n2nc(C)cc2NC(=O)C(C)C)n1	.	.	.	.	5µM
Cc1ccccc1N1CCN(S(=O)(=O)c2cccs2)CC1	-54.0	.	.	.	.
Cc1nc(NCc2ccccc2)c2nc(-c3ccccc3)n(CC(C)(C)CN(C)C)c2n1	/	.	/	/	14.1µM
COc1ccc(C(=O)NCCS(=O)(=O)NC(C)c2ccccc2)cc1 (configuration not stated)	.	/	.	.	/
COc1cccc(C2c3cc4c(cc3OC(C)(N3CCCC3)C2C)OCO4)c1O (configuration not stated)	-66.0	/	?	18.4µM	/
CCOc1ccc(C(=O)NC(=S)Nc2cccc(NC(=O)c3ccco3)c2)cc1[N+](=O)[O-]	?	7.08µM	?	.	6.31µM
O=C(NCc1cccc(Cl)c1)c1cnn2c1NC(c1ccco1)CC2C(F)(F)F (configuration not stated)	-53.0	.	?	.	.
CO[C@H]1CN(C)C(=O)c2cc(NC(=O)c3cc(C)on3)ccc2OC[C@@H](C)N(C(=O)C2CC2)C[C@H]1C	.	/	/	/	/
C#CCOc1ccc(CNC[C@H]2O[C@@H](n3ccc(N)nc3=O)[C@H](O)[C@@H]2O)cc1	.	/	/	/	/
O=C(NCc1ccccc1)c1cccc(NC(=O)C2CC2)c1	.	/	?	.	/
CC(=O)c1ccccc1N(C(=O)c1ccco1)C(C(=O)NC1CCCC1)c1ccc(C)cc1 (configuration not stated)	.	.	.	.	.
Cc1ccc(N2CC(C(=O)Nc3c4c(nn3C(C)(C)C)CS(=O)(=O)C4)CC2=O)cc1C (configuration not stated)	.	.	.	.	.
Cc1cc(C)cc(N=C2NC(=O)/C(=C/c3cccs3)S2)c1	.	16µM	?	.	?
CCOc1ccc(C(=O)CCN2CCCCCC2)cc1	?	5.6µM	3.3µM	?	4.5µM
CC(=O)Oc1c(S(=O)(=O)c2ccc(C)cc2)c(C)nn1C(C)(C)C	.	.	?	?	.
CC1C(=O)C(C)C(c2ccc3c(c2)OCO3)NC1c1ccc2c(c1)OCO2 (configuration not stated)	.	.	.	.	.
O=C(Nc1ccc(F)cc1)Nc1sccc1-c1nc2ccccc2s1	.	?	?	.	?
N/C(=N\N=C\c1ccc2c(c1)OCO2)SC1CC(=O)N(c2ccc(C(=O)O)cc2)C1=O (configuration not stated)	.	.	.	.	.
